Laboratory results taken from the supplement of paper PMC11865577.
Counter-ions that a name gives are not always drawn.

Tests used:
Experiment in all cases: normalised indicator fluorescence (fraction of RNA + indicator signal without compound); higher = less displacement of indicator (weaker competition)
Conditions in all cases: compound concentration: 5 uM, 30 min
[1] = system: hsa-mir-191 loop
Method in brief: (§1)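 Compounds, each at about 5 uM final from 0.25 μL of 1 mM DMSO stock, were tested in 96-well plates for displacement of TO-PRO-1 or TO-PRO-3 from RNA in 20 mM phosphate pH 7.0, 20 mM NaCl, 80 mM KCl. Fluorescence was recorded after 30 min on an Infinite 200 PRO (excitation 485 or 620 nm). Reported values are averages of two independent experiments, calculated as indicator fluorescence minus the buffer-plus-indicator blank, divided by the RNA-plus-indicator signal without compound.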

[2] = system: hsa-mir-21 loop
Method in brief: as §1

[3] = system: hsa-mir-221 loop
Method in brief: as §1

[4] = system: hsa-mir-374a loop
Method in brief: as §1

[5] = system: hsa-mir-6850 loop
Method in brief: as §1

[6] = indicator: TO-PRO-1 0.1 uM, RNA concentration: 0.1 uM
[7] = indicator: TO-PRO-3 0.5 uM, RNA concentration: 0.5 uM

SMILES | normalised indicator fluorescence [1, 6] | normalised indicator fluorescence [1, 7] | normalised indicator fluorescence [2, 6] | normalised indicator fluorescence [2, 7] | normalised indicator fluorescence [3, 6] | normalised indicator fluorescence [3, 7] | normalised indicator fluorescence [4, 6] | normalised indicator fluorescence [4, 7] | normalised indicator fluorescence [5, 6] | normalised indicator fluorescence [5, 7]
CCCC(C(=O)OCCN(CC)CC)(c1ccccc1)c1ccccc1 [Proadifen hydrochloride] | 1.01 | 1.04 | 0.923 | 1 | 1.08 | 1.05 | 1.16 | 1.17 | 0.941 | 1.02
C[C@H](CCC(=O)NCCS(=O)(=O)O)[C@H]1CC[C@H]2[C@@H]3[C@@H](O)C[C@@H]4C[C@H](O)CC[C@]4(C)[C@H]3CC[C@]12C [Tauroursodeoxycholic Acid] | 1.03 | 1.01 | 0.892 | 1.01 | 1.02 | 1.05 | 1.06 | 1.13 | 0.975 | 1.02
CC1=C[C@]2(O)O[C@@]3(CC2=C(C)C)[C@@H](C)CC[C@@H]13 [Curcumenol] | 1 | 1.02 | 1.06 | 1.04 | 1.01 | 1.31 | 1.08 | 1.33 | 1.02 | 0.985
COC(=O)C1=CC[C@@]23CC[C@@H]([C@@](C)(/C=C/C=C(\C)C(=O)O)OC2=O)[C@@]3(OC(C)=O)CC1 [Pseudolaric Acid B] | 1.02 | 0.949 | 1.02 | 0.979 | 0.969 | 0.93 | 0.998 | 1.19 | 1.03 | 1.03
Cc1c(C)c2c(c(C)c1O)CCC(C)(C(=O)O)O2 (stereo not given) [Trolox] | 1.03 | 1.05 | 1.02 | 0.957 | 1.05 | 1.12 | 1.11 | 1.22 | 1.02 | 1.07
OC[C@H]1O[C@@H](Oc2ccc(O)cc2)[C@H](O)[C@@H](O)[C@@H]1O [Arbutin] | 0.981 | 1.07 | 1.01 | 1.03 | 1.08 | 1.04 | 1.13 | 1.04 | 0.964 | 1.07
O=C1CCc2ccccc2C1 [Beta-Tetralone] | 1.04 | 1.06 | 1.05 | 1.04 | 1.04 | 1.06 | 1.07 | 1.02 | 0.996 | 1.08
C[C@@H]1O[C@@H](Oc2c(-c3cc(O)c(O)c(O)c3)oc3cc(O)cc(O)c3c2=O)[C@H](O)[C@H](O)[C@H]1O [Myricetrin] | 0.952 | 1.05 | 0.962 | 1.07 | 0.97 | 1.09 | 1.07 | 1.17 | 0.944 | 1.08
O=c1cc(-c2ccc(O)cc2)oc2cc(O)cc(O)c12 [Apigenin] | 1.03 | 1.05 | 0.934 | 1 | 1.04 | 1.03 | 1.05 | 1.22 | 0.954 | 1.06
Oc1cc(O)c2c(c1)O[C@H](c1ccc(O)c(O)c1)[C@@H](O)C2 [(+)-Catechin Hydrate] | 0.971 | 1.07 | 0.941 | 1.02 | 1.02 | 1.13 | 1.15 | 1.22 | 0.975 | 1.09
O=C(O)CCc1ccc(O)cc1O [Hydroumbellic acid] | 1.11 | 1.05 | 0.973 | 1.06 | 0.989 | 1.16 | 1.1 | 1.13 | 1.1 | 1.04
C[C@@H]1O[C@@H](O[C@H]2[C@H](Oc3cc(O)c4c(c3)O[C@H](c3ccc(O)cc3)CC4=O)O[C@H](CO)[C@@H](O)[C@@H]2O)[C@H](O)[C@H](O)[C@H]1O [Naringin] | 0.96 | 1.09 | 0.933 | 1.08 | 1.06 | 1.04 | 1.14 | 1.21 | 0.897 | 1.09
O=C1C[C@@H](c2ccc(O)cc2)Oc2cc(O)cc(O)c21 [Naringenin] | 0.927 | 1.03 | 0.942 | 1.05 | 1.07 | 0.975 | 1.17 | 1.18 | 0.978 | 1.02
O=c1ccc2ccc(O)cc2o1 [7-Hydroxycoumarin] | 1.06 | 1.06 | 1.05 | 0.997 | 1.11 | 1.01 | 1.07 | 1.15 | 0.986 | 1.05
C[C@H]1Oc2cc(cnc2N)-c2c(nn(C)c2C#N)CN(C)C(=O)c2ccc(F)cc21 [Lorlatinib] | 0.997 | 1.03 | 1.05 | 1.03 | 0.999 | 1.02 | 1.08 | 1.26 | 1.14 | 1.05
C1CCN2C[C@@H]3C[C@@H](CN4CCCC[C@@H]34)[C@H]2C1 [(-)-Sparteine sulfate pentahydrate] | 0.913 | 1.02 | 0.863 | 1.2 | 1.09 | 1.06 | 1.14 | 1.14 | 0.921 | 1.05
Cc1c(C)c2c(c(C)c1O)CC[C@@](C)(CCC[C@H](C)CCC[C@H](C)CCCC(C)C)O2 [Vitamin E] | 1.08 | 1.06 | 0.956 | 1.01 | 1.02 | 1.07 | 1.05 | 1.06 | 0.907 | 1.03
O=CN1CC/C(=C/c2ccc3c(c2)OCO3)C1=O | 1.04 | 1.04 | 0.922 | 1.01 | 1.03 | 0.986 | 1.1 | 1.08 | 1 | 1.03

SMILES | normalised indicator fluorescence [1, 6] | normalised indicator fluorescence [1, 7] | normalised indicator fluorescence [2, 6] | normalised indicator fluorescence [2, 7] | normalised indicator fluorescence [3, 6] | normalised indicator fluorescence [3, 7] | normalised indicator fluorescence [4, 6] | normalised indicator fluorescence [4, 7] | normalised indicator fluorescence [5, 6] | normalised indicator fluorescence [5, 7]
CC(=O)O[C@H]1C[C@@]2(C)[C@@H](C[C@@H](O)[C@H]3[C@@]4(C)CC[C@@H](O)[C@@H](C)[C@@H]4CC[C@@]32C)/C1=C(\CCC=C(C)C)C(=O)O [Sodium fusidate] | 1.06 | 1.05 | 0.986 | 1.07 | 1.01 | 1.03 | 1.09 | 1.11 | 0.956 | 1.02
CN1CCN(c2nc(C3=C(c4c[nH]c5ccccc45)C(=O)NC3=O)c3ccccc3n2)CC1 [Sotrastaurin] | 0.995 | 1.01 | 1.13 | 1.04 | 1.03 | 0.999 | 1.19 | 1.3 | 0.954 | 0.996
CC(C)OC(=O)CCC/C=C\C[C@@H]1[C@@H](CC[C@@H](O)CCc2ccccc2)[C@H](O)C[C@@H]1O [Latanoprost] | 1.01 | 1.03 | 0.985 | 0.978 | 1.01 | 1.05 | 1.01 | 1.06 | 1.06 | 1.04
O=C1c2c(O)cc(O)cc2OC(c2ccc(O)c(O)c2)C1O (stereo not given) [Taxifolin] | 0.994 | 1.06 | 0.976 | 1.05 | 1.05 | 1.11 | 1.13 | 1.15 | 0.944 | 1.08
O=c1c(O)c(-c2cc(O)c(O)c(O)c2)oc2cc(O)cc(O)c12 [Myricetin] | 0.403 | 0.684 | 0.387 | 0.742 | 0.505 | 0.659 | 0.543 | 0.424 | 0.604 | 0.969
Oc1cc(O)c2c(c1)O[C@H](c1ccc(O)c(O)c1)[C@@H](O)C2 [Cianidanol] | 1.01 | 1.07 | 0.93 | 1.06 | 1.16 | 1.07 | 1.26 | 1.17 | 1 | 1.07
CN(NC(=O)CC(=O)NN(C)C(=S)c1ccccc1)C(=S)c1ccccc1 [Elesclomol] | 1.05 | 1.03 | 1.06 | 1.03 | 1.04 | 0.964 | 1.09 | 1.18 | 1.02 | 1.02
CO[C@H]1/C=C/O[C@@]2(C)Oc3c(C)c(O)c4c(c3C2=O)C2=NC3(CCN(CC(C)C)CC3)NC2=C(NC(=O)/C(C)=C\C=C\[C@H](C)[C@H](O)[C@@H](C)[C@@H](O)[C@@H](C)[C@H](OC(C)=O)[C@@H]1C)C4=O [Rifabutin] | 1.04 | 1.01 | 1.03 | 0.969 | 0.997 | 1.01 | 1.34 | 1.04 | 0.991 | 1.07
O=c1ccc2ccc(O)c(O)c2o1 [Daphnetin] | 1.01 | 0.873 | 1.09 | 0.941 | 0.91 | 0.965 | 1.09 | 1.03 | 1.19 | 0.881
Nc1c(Br)cc(Br)cc1CN[C@H]1CC[C@H](O)CC1 [Ambroxol] | 0.949 | 1.04 | 0.88 | 1.17 | 1.04 | 1.02 | 1.16 | 1.12 | 0.965 | 1.06
O=c1cc(-c2ccccc2)oc2cc(O)c(O)c(O)c12 [Baicalein] | 0.599 | 0.956 | 0.653 | 0.944 | 0.767 | 0.926 | 0.88 | 0.91 | 0.918 | 1.05
O=C(O)/C=C/c1ccc(Cn2ccnc2)cc1 [Ozagrel hydrochloride] | 0.95 | 0.992 | 1.01 | 1.02 | 1 | 0.921 | 1.07 | 1.12 | 1.02 | 1.03
O=c1c(O)c(-c2ccccc2)oc2cc(O)cc(O)c12 [Galangin] | 1.05 | 1.08 | 1 | 1.04 | 1.03 | 1.22 | 1.11 | 1.3 | 0.971 | 1.07
CC1(C)CC(=O)c2c(C(F)(F)F)nn(-c3ccc(C(N)=O)c(N[C@H]4CC[C@H](O)CC4)c3)c2C1 | 1.03 | 1.03 | 0.989 | 1.04 | 0.978 | 1.18 | 1.01 | 1.13 | 0.777 | 0.989
Cc1cc(C(C)(C)C)c(O)c(C(C)(C)C)c1 | 1.01 | 1.04 | 1.04 | 1 | 1.05 | 1.12 | 1.11 | 1.19 | 0.924 | 1.06
CC(C)(O)[C@@H]1CC[C@](C)([C@H]2[C@@H](O)C[C@@]3(C)[C@@H]4C[C@H](O)[C@H]5C(C)(C)[C@@H](O[C@@H]6OC[C@@H](O)[C@H](O)[C@H]6O[C@@H]6O[C@H](CO)[C@@H](O)[C@H](O)[C@H]6O)CC[C@@]56C[C@@]46CC[C@]23C)O1 [Astragaloside III] | 1.09 | 1.07 | 1.01 | 1.02 | 1.06 | 1.07 | 1.04 | 1.19 | 0.952 | 1.11
COc1nccnc1NS(=O)(=O)c1ccc(NC(=O)/C=C/c2ccc([N+](=O)[O-])s2)cc1 [Necrosulfonamide] | 1.12 | 1.02 | 0.985 | 1.08 | 1.01 | 1.08 | 1.05 | 1.18 | 0.886 | 1
COc1ccc([C@@H]2OC[C@H]3[C@@H]2CO[C@@H]3c2ccc(O[C@@H]3O[C@H](CO)[C@@H](O)[C@H](O)[C@H]3O)c(OC)c2)cc1OC [Forsythin] | 1.06 | 1.04 | 0.926 | 0.988 | 0.939 | 1.04 | 1.09 | 1.09 | 0.927 | 1.07
